High-throughput results (PubChem BioAssay)
LYPLA1 counter: LYPLA1 inhibitors, primary screen, counter-screen for PME1 inhibitor project, biochemical, fluorescence polarization, FP-Rh probe ABPP. Acyl-protein thioesterase 1 (Homo sapiens), O75608. recombinant LYPLA1. inhibition, % at 5.9 µM. 0.16% of 320,000 active. AID 2174, 2009;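 active = inhibition above the mean of all tested compounds plus 3 SD, set per campaign, cut at about 14% in these data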;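 also: inhibitors block serine hydrolase probe labeling of LYPLA1 so polarization falls; 0% = enzyme with DMSO and 100% = wells lacking LYPLA1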
Target sequence (O75608 whole entry, looked up): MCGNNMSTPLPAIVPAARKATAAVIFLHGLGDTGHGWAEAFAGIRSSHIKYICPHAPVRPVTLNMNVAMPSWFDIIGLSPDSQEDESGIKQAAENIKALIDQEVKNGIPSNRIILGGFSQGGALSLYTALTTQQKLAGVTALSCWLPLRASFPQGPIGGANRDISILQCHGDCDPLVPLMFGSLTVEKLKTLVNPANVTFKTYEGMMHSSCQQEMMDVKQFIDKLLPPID
Fam108B inh: mouse Fam108B serine hydrolase inhibitors, primary screen, counter-screen for RBBP9 inhibitor project, biochemical, fluorescence polarization | 0.33% of 300,000 active | recombinant Fam108B, FP-Rh probe fluorescence polarization | inhibition, % at 9.51 µM;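 active = inhibition above the screen mean inhibition plus 3 SD, computed separately per campaign, cut at about 18% in these data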;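 also: inhibitors lower polarization as less probe binds the enzyme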
PME-1 inh: PME-1 inhibitors via competitive probe labeling, primary screen, biochemical, fluorescence polarization, FP-Rh probe, HTS. Protein phosphatase methylesterase 1 (Homo sapiens), Q9Y570. recombinant PME-1. inhibition, % at 5.9 µM. 0.53% of 320,000 active;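 active = inhibition above the campaign mean of all compounds plus 3 SD, cut at about 26% in these data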;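 also: competitive labeling of PME-1 active site by serine hydrolase directed probe; 0% = PME-1 with DMSO and 100% = wells lacking PME-1 enzyme; inhibitors block probe labeling so polarization falls and inhibition rises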
PREPL inh: PREPL enzyme inhibitors, primary screen, biochemical, fluorescence polarization | 0.68% of 320,000 active | inhibition, % at 5.96 µM | recombinant PREPL, fluorescence polarization activity-based probe | AID 2751, 2010;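 also: 0% = enzyme with DMSO and 100% = wells lacking enzyme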
LYPLA2 counter: LYPLA2 inhibitors, primary screen, counter-screen for PME1 inhibitor project, biochemical, fluorescence polarization, FP-Rh probe ABPP | recombinant LYPLA2 | inhibition, % at 5.9 µM | 0.38% of 320,000 active;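 active = inhibition above the screen-wide mean plus 3 SD, limit set per campaign, cut at about 26% in these data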;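 also: 0% = LYPLA2 with DMSO and 100% = wells lacking LYPLA2 enzyme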
Target sequence (O95372 whole entry, looked up): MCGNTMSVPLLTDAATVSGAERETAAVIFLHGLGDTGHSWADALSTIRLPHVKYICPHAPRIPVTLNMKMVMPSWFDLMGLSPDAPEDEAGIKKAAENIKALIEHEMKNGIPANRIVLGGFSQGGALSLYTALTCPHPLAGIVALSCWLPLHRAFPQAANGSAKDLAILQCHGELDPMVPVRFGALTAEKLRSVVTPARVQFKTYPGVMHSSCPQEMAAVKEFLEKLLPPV
LYPLA1 confirm: LYPLA1 inhibitors, retest, confirmation, counter-screen for PME1 inhibitor project, biochemical, fluorescence polarization, FP-Rh probe ABPP. shares compounds with LYPLA1 counter. recombinant LYPLA1. inhibition, % at 5.9 µM. 69% of 480 active. AID 2233, 2010;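 active = mean inhibition across replicates above the hit cutoff set in the primary screen, cut at about 15% in these data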;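 also: loss of FP-Rh probe labeling of LYPLA1 seen as lower polarization; 0% = LYPLA1 with DMSO and 100% = wells lacking LYPLA1 enzyme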
LYPLA2 conf: LYPLA2 inhibitors, retest, confirmation, counter-screen for PME1 inhibitor project, biochemical, fluorescence polarization, FP-Rh probe ABPP. recombinant LYPLA2. 72% of 1,100 active. AID 2232, 2010. shares compounds with LYPLA2 counter. inhibition, % at 5.9 µM;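 active = mean inhibition across replicates above the hit cutoff set in the primary screen, cut at about 26% in these data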;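 also: blocked labeling of the enzyme by serine hydrolase FP-Rh probe lowers polarization; 0% = enzyme with DMSO and 100% = wells lacking LYPLA2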
LYPLA2 gel ABPP: LYPLA2 inhibitors in proteome, late-stage follow-up, gel-based competitive ABPP, fluorescence, assay provider; shares compounds with LYPLA2 counter; rhLYPLA2 in mouse brain proteome, gel ABPP FP-Rh; inhibition, % at 20 µM; 30% of 150 active; AID 652029, 2013;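 active = inhibition of LYPLA2 enzyme probe labeling above about 50%, limit read from the data; inactive = inhibition below that limit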;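 also: loss of FP-Rh probe labeling of the LYPLA2 gel band measured as band density; 0% = DMSO only control band and 100% = blank gel background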
PREPL inh cf: human PREPL enzyme inhibitors, confirmation, biochemical, fluorescence polarization; shares compounds with PREPL inh; recombinant PREPL, fluorescence polarization activity probe; inhibition, % at 5.96 µM; 67% of 2,000 active; AID 2803, 2010;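 also: 0% = protein with DMSO and 100% = wells lacking protein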
Starred values were filed as active, the others as inactive; . = no result given. Compounds with a hit are over-represented: about 1.3% of the library has one in this group of screens. Rule as the data show it, unless noted: active = inhibition above about 43%; inactive = the rest.

SMILES	LYPLA1 counter	Fam108B inh	PME-1 inh	PREPL inh	LYPLA2 counter	LYPLA1 confirm	LYPLA2 conf	others
Cc1ccc2[nH]c(=O)c(C(c3nnnn3CCc3ccccc3)N3CCOCC3)cc2c1 (stereo not drawn)	0	2	-1	5	3	.	.
Cc1ccc(C(C)C)c(OCc2ccc(C(=O)N/N=C/c3ccc(C(=O)O)cc3)cc2)c1	-22	-46	-14	-4	-19	.	.
O=C1COc2ccc(C(=O)NCc3ccco3)cc2N1	-1	-4	4	3	-6	.	.
O=C(O)c1ccc(Cn2cnc3scc(-c4ccccc4)c3c2=O)cc1	-1	-7	-7	-1	-3	.	.
O=C1NC(Cc2ccccc2)c2nc3ccc(Cl)cc3c(=O)n2-c2ccc(Cl)cc21 (stereo not drawn)	-5	.	-11	-4	26*	.	-11
CCc1nc(Nc2ccncc2)c2oc3ccccc3c2n1	-2	0	1	-1	4	.	.
Cc1ccc(F)cc1NC(=O)CSc1ncccn1	-2	-3	-2	2	-3	.	.
C/C(=N\NC(=O)CC1N=C(Cc2ccccc2)NNC1=O)c1ccccc1 (stereo not drawn)	4	1	3	6	4	.	.
Cc1ccc(C(=O)CN(C(=O)c2ccc(Cl)c(Cl)c2)N2C(=O)C3C4C=CC(C4)C3C2=O)cc1 (stereo not drawn)	-6	-6	-5	-8	-8	.	.
Cc1ccc(NC(=O)CSc2nnc(C3CC3)n2CC2CCCO2)cc1C (stereo not drawn)	-5	-1	0	1	-10	.	.
COc1ccc([N+](=O)[O-])cc1NC(=O)C(C)N1CCN(C(=O)c2ccco2)CC1 (stereo not drawn)	16*	-4	-5	7	-2	22*	.
Cc1cc(C)n(-c2cc(N3CCN(C(=O)c4cccc(F)c4)CC3)ccc2[N+](=O)[O-])n1	1	0	4	14	3	.	.
CNC(=O)C1CCN(S(=O)(=O)c2c(C)noc2/C=C/c2ccc(OC)cc2)CC1	-1	-5	-3	-1	-3	.	.
O=C1CCCC(=O)N1c1ccc(N2CCN(c3ccc([N+](=O)[O-])cc3)CC2)c([N+](=O)[O-])c1	9	0	6	20	43*	.	43*
COc1ccc(C2c3[nH]c4ccccc4c3CCN2C(=O)Cc2nonc2C)c(F)c1 (stereo not drawn)	-5	-2	7	10	-7	.	.
Cc1cc(C)cc(OCC(=O)Nc2ccc(N3CCN(C(=O)c4ccco4)CC3)cc2)c1	2	1	5	23	13	.	.
Cc1ccc2nc(-c3sc4nc(C)cc(C)c4c3N)[nH]c2c1	15*	4	30*	73*	9	2	.	PREPL inh cf=37
Cc1ccc(CNC(=O)CNC(=O)[C@@H]2Cc3ccccc3CN2C(=O)OC(C)(C)C)cc1	0	-4	-4	-6	-1	.	.
c1ccc2[nH]c(CN3CCN(c4ncnc5c4oc4ccccc45)CC3)nc2c1	17*	-2	9	-57	4	18*	.
Cc1sc2nc(SCC(=O)N3CCOCC3)[nH]c(=O)c2c1-c1ccccc1	-1	-7	-12	6	-5	.	.
O=C(CSc1nnc(-c2ccco2)o1)N1CCN(c2ccccc2)CC1	20*	-1	-1	-37	4	28*	.
CCCOC(=O)c1ccc(Oc2coc3c(CN(CC)CC)c(O)ccc3c2=O)cc1	30*	1	-3	-6	34*	32*	28*
CC(=O)Nc1ccc(CN2CCN(c3cccc(C(F)(F)F)c3)CC2)cc1	5	-3	1	9	55*	.	58*	LYPLA2 gel ABPP=17
Cc1noc(NS(=O)(=O)c2ccc(NC(=O)Nc3ccc(Cl)c(Cl)c3)cc2)c1C	35*	8	51*	48*	14	2	.	PREPL inh cf=46*
CCSc1ccccc1C(=O)NCc1ccc2c(c1)OCO2	-5	-3	-4	12	0	.	.
SMILES	LYPLA1 counter	Fam108B inh	PME-1 inh	PREPL inh	LYPLA2 counter	LYPLA1 confirm	LYPLA2 conf	others
Cc1ccc(OCc2cc(C(=O)N(C)Cc3cnn(-c4ccccc4C)c3)no2)cn1	27*	4	-16	4	14	29*	.
COc1cccc(C(=O)O/N=C(\N)CS(=O)(=O)c2ccccc2)c1	-8	-1	-3	-20	-3	.	.
CCNc1cc(O)ccc1C	31*	.	31*	70*	40*	15*	8	PREPL inh cf=15
O=C(CCCCCCN1C(=O)c2ccccc2C1=O)N1CCC(c2ccccc2)C1 (stereo not drawn)	68*	4	7	8	76*	68*	70*
CCN(CC)S(=O)(=O)c1cccc(-c2nnc(SCCOc3ccccc3C)o2)c1	29*	-1	-1	7	-8	34*	.
COc1ccc(C2(C)NC(=O)N(CC(=O)NC3CCCC3)C2=O)cc1OC (stereo not drawn)	2	.	2	12	3	.	.
CCOC(=O)C1CCN(c2ncnc3c2nnn3Cc2ccccc2Cl)CC1	28*	0	9	4	48*	40*	54*
COc1ccc2nc(NC(=O)c3sc4nc(C)cc(C)c4c3N)sc2c1	15*	-4	0	11	5	18*	.
COc1ccccc1N(C)S(=O)(=O)c1ccc(C(=O)N(C)Cc2ccc(Cl)s2)cc1	3	.	3	-3	8	.	.
CC12CCC(=O)N1C(C(=O)NNC(=O)c1cccc(Cl)c1)CS2 (stereo not drawn)	0	-2	4	0	35*	.	6
Cc1cc(N)ccc1N1CCCC1	22*	13	33*	57*	29*	1	4	PREPL inh cf=45*
CCN(CC)C(=O)c1ncn(C)c1C(=O)N(CC)CC	.	.	.	10	.	.	.
Cc1cc(NS(=O)(=O)c2ccc(Nc3nc(-c4sc(NC(=O)c5ccccc5)nc4C)cs3)cc2)no1	41*	-9	81*	66*	59*	37*	37*	PREPL inh cf=63*
CCC(=O)N1CCN(c2ccc(NC(=O)c3cc4ccccc4o3)cc2Cl)CC1	-2	-1	3	43	6	.	.
CSc1ccccc1OCc1cc(C(=O)N2CCC(Oc3cccnc3)CC2)no1	36*	-4	6	2	35*	47*	39*
CCCCc1cc(=O)oc2cc(OCC(=O)Nc3cccnc3)c(Cl)cc12	3	0	3	5	28*	.	14
